Laboratory results from PubChem BioAssay.
The source made the active and inactive calls. Unless noted, the rule behind the calls is not given here.

Assays:
[1] = tested on: Wnt5a (protein binding on small-molecule microarray); test: Wnt5a binders on small-molecule microarray, primary screen, biophysical, 635/667 nm fluorescence (AID 1142); details: 635 nm fluorescence, higher = more signal;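 note: fluorescence read at 667 nm with signal to noise per printed feature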
[2] = cell viability in Huh7 cells, primary screen, cytotoxicity control for HCV replication inhibitor project, CellTiter-Glo luminescence, basal, 48 h (AID 1143); details: Huh7 HCV replicon, higher = more signal, called active from +8 up or from −8 down;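 note: Huh7 hepatoma cells carrying a hepatitis C replication reporter with no stimulus; test concentration not given here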
[3] = P. aeruginosa biofilm formation inhibitors, primary screen, PAO1 strain, BacTiter-Glo luminescence, LB-PBS (AID 1144); details: 12 h, higher = more signal
[4] = CREB reporter modulators without forskolin, primary screen, cell-based, PC12, CRE-LacZ reporter, unstimulated (AID 1145); details: no forskolin, luminescence, 4.5 h, higher = more signal, called active from +8 up or from −8 down
[5] = CREB reporter modulators under forskolin, primary screen, cell-based, PC12, CRE-LacZ reporter, forskolin-stimulated (AID 1146); details: luminescence, 4.5 h, higher = more signal, called active from +8 up or from −8 down;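 note: PC12 cells with 6xCRE LacZ reporter stimulated by forskolin 10 µM; beta-galactosidase reporter signal reflecting CREB driven transcription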
[6] = target: Streptavidin (Streptomyces avidinii) (UniProt P22629); test: streptavidin binders on small-molecule microarray, primary screen, artefact control for SMM compound annotation, biophysical, 635/667 nm fluorescence (AID 1147); details: streptavidin binding, higher = more signal;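 note: signal reflects streptavidin binding to arrayed compounds as a control protein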
[7] = small-molecule binders of probe aInhba, primary screen, biochemical, small-molecule microarray, 635/667 nm fluorescence (AID 1148); details: higher = more signal;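 note: score merges 667nm spot fluorescence with signal-to-noise for antibody binding to printed compounds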
Torsin-1A (Homo sapiens) [8] = target: Torsin-1A (Homo sapiens) (UniProt O14656); test: torsin A binders from cell lysate, primary screen, small-molecule microarray, wild-type, 635/667 nm (AID 1149); details: COS7 hTOR1A-WT lysate, 635 nm fluorescence, higher = more signal
Torsin-1A (Homo sapiens) [9] = target: Torsin-1A (Homo sapiens) (UniProt O14656); test: small-molecule binders of mutant TOR1A in lysate, primary screen, cell lysate, small-molecule microarray, COS7 lysate, 635/667 nm fluorescence (AID 1150); details: COS7 hTOR1A mutant lysate, 635 nm fluorescence, higher = more signal;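 note: score pools 667 nm emission and signal to noise measuring lysate protein binding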
[10] = tested on: Sonic hedgehog protein (Shh); test: small-molecule binders of Shh protein, primary screen, biochemical, small-molecule microarray, 635/667 nm fluorescence (AID 1151); details: small-molecule microarray binding, 635 nm fluorescence; higher = more signal;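 note: Shh protein binding to compounds spotted on small-molecule microarray slides; score combines spot fluorescence intensity with signal-to-noise across triplicate slides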
[11] = E. coli DRC41 culture turbidity changes, primary screen, E. coli filamentation inducer project, strain DRC41, OD650, 48 h (AID 1152);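 note: E. coli MC1000 strain DRC41 lacking acrAB efflux pump and sulA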; details: E. coli DRC41 (acrAB sulA), higher = more signal, called active from +8 up or from −8 down
[12] = small-molecule binders of probe aLefty1, primary screen, biochemical, small-molecule microarray, 635/667 nm fluorescence (AID 1153); details: higher = more signal;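 note: score merges spot fluorescence with signal-to-noise ratio from the scanned slide images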
[13] = PSAC antagonists in infected red cells, primary screen, cell-based, P. falciparum Indochina, OD700, 1 h (AID 1154); details: P. falciparum Indochina infected RBC osmotic lysis, higher = more signal, called active from +8 up or from −8 down
[14] = PSAC antagonists in infected red cells, primary screen, cell-based, P. falciparum Indochina, OD700, 2 h (AID 1155);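 note: lysis reports solute entry through the parasite surface anion channel PSAC; channel blockers reduce lysis of infected cells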; details: P. falciparum Indochina infected erythrocytes, osmotic lysis OD700; higher = more signal, called active from +8 up or from −8 down
[15] = osmotic lysis modulators in infected erythrocytes, primary screen, PSAC antagonist project, cell-based, P. falciparum Indochina, OD700, 3 h (AID 1156); details: higher = more signal, called active from +8 up or from −8 down
[16] = PSAC antagonists in infected red cells, primary screen, cell-based, P. falciparum Indochina, OD700, 18 h (AID 1157); details: P. falciparum Indochina infected erythrocytes, osmotic lysis OD700, 18 h; higher = more signal, called active from +8 up or from −8 down
[17] = modulators of S6 phosphorylation in cells, primary screen, cell-based, A549, cytoblot, luminescence, serum-stimulated (AID 1158); details: A549 phospho-S6 cytoblot, 5 h, higher = more signal;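 note: serum-stimulated A549 lung adenocarcinoma cells; signal is phosphorylated S6 detected by cytoblot immunostaining with HRP secondary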
[18] = target: NADPH oxidase 2 (Homo sapiens) (UniProt P04839); test: NOX2-dependent H2O2 signal modulators, primary screen, NOX inhibitor project, cell-based, HEK293-NOX2, PMA-stimulated, Amplex Red fluorescence (AID 1159); details: 45 min, higher = more signal, called active from +8 up or from −8 down; note: test concentration not given here
[19] = target: NADPH oxidase 4 (Homo sapiens) (UniProt Q9NPH5); test: NOX4-dependent H2O2 signal modulators, primary screen, NOX inhibitor project, cell-based, HEK293-NOX4, tetracycline-induced, Amplex Red fluorescence (AID 1160); details: 45 min, higher = more signal, called active from +8 up or from −8 down
[20] = target: NADPH oxidase 5 (Homo sapiens) (UniProt Q96PH1); test: NOX5-dependent H2O2 signal modulators, primary screen, NOX inhibitor project, cell-based, HEK293-NOX5, Amplex Red fluorescence (AID 1161); details: HEK293-NOX5, ionomycin, 45 min, higher = more signal
Chain of NADPH oxidase 5 (Homo sapiens) (Q96PH1 whole entry, looked up): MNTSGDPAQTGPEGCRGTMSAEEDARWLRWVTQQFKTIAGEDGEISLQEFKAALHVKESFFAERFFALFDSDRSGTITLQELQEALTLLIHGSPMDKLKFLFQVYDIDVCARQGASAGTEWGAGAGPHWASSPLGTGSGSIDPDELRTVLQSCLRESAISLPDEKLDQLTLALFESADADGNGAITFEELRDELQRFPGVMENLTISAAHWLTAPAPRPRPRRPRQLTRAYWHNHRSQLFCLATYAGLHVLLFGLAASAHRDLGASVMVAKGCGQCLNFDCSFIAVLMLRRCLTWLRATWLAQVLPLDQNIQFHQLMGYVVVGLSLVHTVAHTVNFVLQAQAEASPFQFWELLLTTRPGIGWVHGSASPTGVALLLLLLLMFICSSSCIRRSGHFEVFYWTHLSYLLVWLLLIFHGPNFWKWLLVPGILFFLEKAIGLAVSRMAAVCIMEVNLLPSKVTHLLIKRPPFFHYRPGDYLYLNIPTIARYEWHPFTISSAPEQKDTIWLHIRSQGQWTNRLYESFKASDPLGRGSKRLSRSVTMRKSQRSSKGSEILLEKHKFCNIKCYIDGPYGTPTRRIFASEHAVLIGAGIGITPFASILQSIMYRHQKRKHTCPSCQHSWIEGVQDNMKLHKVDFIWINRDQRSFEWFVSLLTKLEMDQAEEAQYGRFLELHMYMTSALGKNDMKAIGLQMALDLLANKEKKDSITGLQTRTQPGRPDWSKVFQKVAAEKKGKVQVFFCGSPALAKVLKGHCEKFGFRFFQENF

Chain of NADPH oxidase 4 (Homo sapiens) (Q9NPH5 whole entry, looked up): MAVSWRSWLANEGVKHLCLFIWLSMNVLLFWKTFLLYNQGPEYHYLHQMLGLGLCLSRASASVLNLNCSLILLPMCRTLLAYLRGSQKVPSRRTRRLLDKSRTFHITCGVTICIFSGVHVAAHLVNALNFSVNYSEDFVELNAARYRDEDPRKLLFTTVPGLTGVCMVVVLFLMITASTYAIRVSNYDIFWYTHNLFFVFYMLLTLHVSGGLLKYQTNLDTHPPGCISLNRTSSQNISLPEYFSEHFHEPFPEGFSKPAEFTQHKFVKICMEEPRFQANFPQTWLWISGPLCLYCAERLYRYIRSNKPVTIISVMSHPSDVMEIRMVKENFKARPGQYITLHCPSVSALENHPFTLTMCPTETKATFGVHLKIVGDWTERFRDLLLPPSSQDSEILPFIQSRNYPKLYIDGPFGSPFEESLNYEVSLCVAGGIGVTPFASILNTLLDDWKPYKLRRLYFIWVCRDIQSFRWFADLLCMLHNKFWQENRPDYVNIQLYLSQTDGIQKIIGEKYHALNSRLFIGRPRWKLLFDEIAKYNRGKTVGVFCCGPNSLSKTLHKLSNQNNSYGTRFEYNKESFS
Chain of Torsin-1A (Homo sapiens) (O14656 whole entry, looked up): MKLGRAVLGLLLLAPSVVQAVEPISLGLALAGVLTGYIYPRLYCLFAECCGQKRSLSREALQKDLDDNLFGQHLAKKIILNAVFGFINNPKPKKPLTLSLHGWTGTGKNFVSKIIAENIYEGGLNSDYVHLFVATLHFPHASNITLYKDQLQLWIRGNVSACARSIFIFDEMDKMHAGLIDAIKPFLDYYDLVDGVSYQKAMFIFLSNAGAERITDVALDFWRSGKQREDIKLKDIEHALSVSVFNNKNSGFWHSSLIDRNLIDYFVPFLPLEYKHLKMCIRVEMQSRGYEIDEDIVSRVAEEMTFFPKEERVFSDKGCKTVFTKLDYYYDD
Chain of Streptavidin (Streptomyces avidinii) (P22629 whole entry, looked up): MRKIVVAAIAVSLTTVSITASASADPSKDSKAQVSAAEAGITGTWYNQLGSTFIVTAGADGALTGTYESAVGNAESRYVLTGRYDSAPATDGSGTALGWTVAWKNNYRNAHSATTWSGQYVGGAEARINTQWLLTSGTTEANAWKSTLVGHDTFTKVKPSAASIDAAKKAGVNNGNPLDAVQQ
Chain of NADPH oxidase 2 (Homo sapiens) (P04839 whole entry, looked up): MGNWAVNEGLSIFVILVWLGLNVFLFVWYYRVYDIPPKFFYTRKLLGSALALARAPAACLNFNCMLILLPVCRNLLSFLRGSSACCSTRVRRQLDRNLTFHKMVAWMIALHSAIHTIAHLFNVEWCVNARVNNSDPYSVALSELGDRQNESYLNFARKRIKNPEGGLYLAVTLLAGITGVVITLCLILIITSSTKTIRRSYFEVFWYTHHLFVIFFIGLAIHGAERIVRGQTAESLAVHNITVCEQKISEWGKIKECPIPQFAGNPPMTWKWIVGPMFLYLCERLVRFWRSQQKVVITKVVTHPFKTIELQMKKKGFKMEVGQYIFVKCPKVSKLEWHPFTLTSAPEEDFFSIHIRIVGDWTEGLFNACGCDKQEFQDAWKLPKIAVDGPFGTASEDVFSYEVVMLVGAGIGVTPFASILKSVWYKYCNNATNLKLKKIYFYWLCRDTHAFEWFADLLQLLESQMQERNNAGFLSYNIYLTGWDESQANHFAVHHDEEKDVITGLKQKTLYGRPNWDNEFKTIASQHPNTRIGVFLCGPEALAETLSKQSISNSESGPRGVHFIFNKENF

| SMILES | composite z-score [1] | z-score [2] | z-score [3] | z-score [4] | z-score [5] | composite z-score [6] | composite z-score [7] | composite z-score (Torsin-1A (Homo sapiens) [8]) | composite z-score (Torsin-1A (Homo sapiens) [9]) | composite z-score [10] | z-score [11] | composite z-score [12] | z-score [13] | z-score [14] | z-score [15] | z-score [16] | z-score [17] | z-score [18] | z-score [19] | z-score [20] |
| --- | --- | --- | --- | --- | --- | --- | --- | --- | --- | --- | --- | --- | --- | --- | --- | --- | --- | --- | --- | --- |
| CCOC(=O)C1=CCC(c2cccc(Cl)c2)O1 (stereo not given) | -0.0719 | -4.6 (inactive) | -1.23 (inactive) | -0.471 (inactive) | 0.0691 (inactive) | -0.164 | 0.0541 | 0.368 | 0.263 | -0.549 | -0.504 (inactive) | 0.152 | 14.9 (active) | 1.02 (inactive) | 0.75 (inactive) | -0.244 (inactive) | 1.61 | -4.41 (inactive) | -1.37 (inactive) | -3.51 |
| [N-]=[N+]=Nc1ccccc1[C@@H]1OC(c2ccc(OCCCO)cc2)=N[C@]1(CCS(=O)(=O)c1ccccc1)C(=O)NCc1ccccc1 | 0.554 | -1.97 (inactive) | 0.156 (inactive) | -0.744 (inactive) | -0.653 (inactive) | 1.3 | 0.293 | 1.53 | 1.29 | 0.565 | 0.871 (inactive) | 1.01 | 28 (active) | 23.5 (active) | 1.29 (inactive) | 4.33 (inactive) | -0.309 | -1.86 (inactive) | 0.642 (inactive) | 1.15 |
| COC(=O)[C@@]1(Cc2ccc(OC)cc2)[C@H]2c3cc(C(=O)N(C)C)n(Cc4cc(C)n(C)n4)c3C[C@H]2CN1C(=O)c1ccccc1 | 0.982 | -0.753 (inactive) | 0.329 (inactive) | 0.19 (inactive) | 2.65 (inactive) | 0.462 | 0.229 | 0.638 | 0.67 | -0.797 | -1.82 (inactive) | 0.396 | 2.11 (inactive) | 0.498 (inactive) | 1.45 (inactive) | 0.544 (inactive) | 0.355 | 0.27 (inactive) | -1.52 (inactive) | -3.56 |
| COc1cc(C(O)C2C=CC3C(=O)NC(=O)C3N2Nc2ccc(Cl)cc2Cl)cc(OC)c1OC (stereo not given) | 0.273 | 0.127 (inactive) | -0.591 (inactive) | 0.622 (inactive) | 0.472 (inactive) | 1.59 | 0.115 | -0.69 | 0.81 | 0.245 | -1.52 (inactive) | 0.505 | 1.94 (inactive) | 1.49 (inactive) | 0.0681 (inactive) | 1.24 (inactive) | -0.778 | -0.885 (inactive) | -5.56 (inactive) | -3.11 |
| C=C(COC)C(=O)CC[C@H](OC(=O)c1ccccc1-c1ccccc1C(=O)O)c1ccc(CO)o1 | 0.634 | 0.465 (inactive) | -0.39 (inactive) | 0.434 (inactive) | 0.964 (inactive) | -0.451 | -0.179 | 0.507 | 1.79 | 1.69 | -0.093 (inactive) | -0.0954 | 1.77 (inactive) | 0.404 (inactive) | 1.38 (inactive) | 0.161 (inactive) | -0.121 | -0.0961 (inactive) | -0.0962 (inactive) | -0.0437 |
| CC(C)c1ccc(NN2C(C(O)c3ccccn3)C=CC3C(=O)N(c4ccccc4)C(=O)C32)cc1 (stereo not given) | 1.01 | 0.0489 (inactive) | -0.997 (inactive) | 0.0501 (inactive) | 0.792 (inactive) | 0.608 | 0.46 | 1.55 | 2.09 | 1.98 | -0.701 (inactive) | 0.595 | 7.66 (inactive) | 1.4 (inactive) | 2.42 (inactive) | 1.64 (inactive) | -0.336 | -1.2 (inactive) | -3.57 (inactive) | -3.05 |
| COc1cc(C(O)C2C=CC3C(=O)N(C)C(=O)C3N2NC(=O)OC(C)(C)C)cc(OC)c1OC (stereo not given) | 0.653 | 0.778 (inactive) | 0.66 (inactive) | -0.326 (inactive) | 1.25 (inactive) | 0.671 | 0.798 | -0.146 | 0.727 | -0.32 | -1.47 (inactive) | 0.733 | -0.249 (inactive) | 1 (inactive) | -0.226 (inactive) | 1.12 (inactive) | -1.27 | -0.231 (inactive) | -0.726 (inactive) | -1.48 |
| CN(C)CCCCNC(=O)[C@H]1C[C@H]2C(=O)N[C@@H](CCCC[N+](C)(C)C)C(=O)N2[C@H]1c1cccc(OCCO)c1 | 0.446 | -0.255 (inactive) | -1.16 (inactive) | -0.659 (inactive) | -0.197 (inactive) | 0.773 | 0.0228 | 1.04 | 1.01 | 2.01 | 0.125 (inactive) | 0.145 | 3.16 (inactive) | 0.77 (inactive) | 0.675 (inactive) | 0.178 (inactive) | -0.294 | 2.19 (inactive) | 1.58 (inactive) | 1.26 |
